In publication PMC4336329 (PLoS ONE, 2015):
Hit rate of the full screen: of about 310,000 compounds, about 14,000 (4.5%) showed an effect of 50% or more. The effect is printed as a negative number. This is one part of a sample in which strong results are shown more often than they occur.

target: human ether-à-go-go-related gene (hERG) potassium channel (human, UniProt Q12809); assay: primary screen, population patch clamp on CHO cells stably expressing hERG; higher = less effect of the substance
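Also: peak tail current of the secondary pulse compared with the same well before compound.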

Chain of human ether-à-go-go-related gene (hERG) potassium channel (Q12809 whole entry, looked up): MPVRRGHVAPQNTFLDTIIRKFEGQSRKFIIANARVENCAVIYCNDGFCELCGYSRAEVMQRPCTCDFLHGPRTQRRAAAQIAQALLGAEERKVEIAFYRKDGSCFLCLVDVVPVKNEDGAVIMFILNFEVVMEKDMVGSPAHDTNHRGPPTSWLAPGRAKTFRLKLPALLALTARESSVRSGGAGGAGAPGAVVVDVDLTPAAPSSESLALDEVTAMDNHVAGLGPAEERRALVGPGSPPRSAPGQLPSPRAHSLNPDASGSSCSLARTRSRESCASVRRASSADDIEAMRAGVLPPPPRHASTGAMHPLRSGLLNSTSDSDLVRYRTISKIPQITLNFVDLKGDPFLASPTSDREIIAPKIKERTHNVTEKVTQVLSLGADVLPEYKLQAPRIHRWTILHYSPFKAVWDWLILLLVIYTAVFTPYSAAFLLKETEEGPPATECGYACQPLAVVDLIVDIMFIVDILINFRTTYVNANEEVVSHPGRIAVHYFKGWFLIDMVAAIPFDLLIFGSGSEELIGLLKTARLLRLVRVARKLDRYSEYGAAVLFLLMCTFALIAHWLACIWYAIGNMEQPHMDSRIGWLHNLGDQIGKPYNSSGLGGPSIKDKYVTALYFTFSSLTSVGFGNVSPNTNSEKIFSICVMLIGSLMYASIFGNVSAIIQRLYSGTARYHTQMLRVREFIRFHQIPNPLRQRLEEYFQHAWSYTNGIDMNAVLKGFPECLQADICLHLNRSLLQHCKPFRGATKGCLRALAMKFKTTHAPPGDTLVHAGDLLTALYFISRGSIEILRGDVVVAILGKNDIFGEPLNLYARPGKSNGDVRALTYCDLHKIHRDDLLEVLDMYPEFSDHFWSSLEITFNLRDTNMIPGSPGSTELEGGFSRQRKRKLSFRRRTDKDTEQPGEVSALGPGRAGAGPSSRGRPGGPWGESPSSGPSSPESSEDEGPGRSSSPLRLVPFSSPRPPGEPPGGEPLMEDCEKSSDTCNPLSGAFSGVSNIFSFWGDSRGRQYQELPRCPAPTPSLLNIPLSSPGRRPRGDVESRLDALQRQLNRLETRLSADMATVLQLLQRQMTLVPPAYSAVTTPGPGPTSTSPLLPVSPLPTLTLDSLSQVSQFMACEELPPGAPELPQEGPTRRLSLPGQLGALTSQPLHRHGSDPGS

SMILES	hERG current change (%, negative = inhibition) at 10uM [%]
COc1ccc(C(=O)NC2CCN(C(=S)Nc3ccccc3)CC2)cc1	12.7
Cn1c(N)c(C(=O)COC(=O)COc2ccc(Br)cc2)c(=O)n(C)c1=O	-72.6
COc1ccc(C)c2sc(N(CCN(C)C)C(=O)c3cccc(N4C(=O)CCC4=O)c3)nc12.Cl	-57.9
CCCCCN(C(=O)CCC(=O)OC(C)C(=O)NCc1ccccc1)c1c(N)n(CCCC)c(=O)[nH]c1=O (centres unmarked)	-14.5
CCOC(=O)c1c(CN(CC)CC)oc2ccc(OC)cc12	-61.9
CCOc1ccc(NC(=O)CN(C)C(=O)c2ccccc2Cc2ccccc2)cc1OCC	-14
COCCNC(=S)N1CCc2cc(OC)c(OC)cc2C1COc1ccc(C(C)C)cc1 (centres unmarked)	16.7
O=C(NC1CCCCC1)N1CCC(n2c(=O)[nH]c3ccccc32)CC1	2.34
CCCSc1nsc(NC(=O)C(c2ccccc2)c2ccccc2)n1	19.3
COc1cc(N2C(=O)CC3(CCCC3)CC2=O)cc(OC)c1OC	4.04
Cc1cc(=O)oc2cc(OCC(=O)N3CCN(c4ccccc4)CC3)ccc12	-36.6
CC(C)C[C@H]1CN=C(Nc2ccccc2)N1CCCC1CCCC1	-65.9
Cc1ccc([N+](=O)[O-])c(OCCN2CCNCC2)c1.O=C(O)C(=O)O	-14.6
CCOc1ccccc1N1CCN(C(=O)CNC(=O)c2sc3ccccc3c2Cl)CC1	17.4
COCCn1c(SCC(=O)Nc2cccc(OC)c2)nc2c(oc3ccccc32)c1=O	-42.2
COc1ccc([C@H]2/C=C\CN(S(=O)(=O)c3ccc4ccccc4c3)[C@@H](C)C(=O)N2Cc2ccc(F)cc2)cc1	6.43
COc1cccc(C(=O)NCCS(=O)(=O)NCc2cccnc2)c1	8.66
CCCCc1ccc(-c2nc(-c3ccncc3)no2)cc1	16
COc1ccc(C(CNC(=O)c2oc3ccc(F)cc3c2C)N2CCCCC2)cc1 (centres unmarked)	-59.9
Cn1cccc1/C=C1\SC(=S)N(CC(=O)O)C1=O	1.83
CCC1=C(C)CN(C(=O)NCCc2ccc(S(=O)(=O)NC(=O)NC3CCC(C)CC3)cc2)C1=O (centres unmarked)	-13.5

SMILES	hERG current change (%, negative = inhibition) at 10uM [%]
CO/N=C/c1cn(-c2ccc(Cl)cc2)nn1	-2.53
O=C(NCCc1ccccc1)C1CC(=O)N(CCc2ccccc2)C1 (centres unmarked)	6.57
COc1ccc(CCn2c(=O)[nH]c3cc(C(=O)NCCN4CCOCC4)ccc3c2=O)cc1OC	0.353
CCOCCCN=Cc1c(O)n(Cc2ccccc2)c(=O)[nH]c1=O	-4.85
Cc1ccc(S(=O)(=O)N2CCN(S(=O)(=O)c3ccc4c(c3)OCCO4)CC2)cc1	8.43
COc1cc(OC)cc(C(=O)Nc2ccc(CN3CCCCC3)cc2)c1	-14.7
CCCn1nc(C(=O)OCC(=O)Nc2cccc(OC)c2)c2ccccc2c1=O	3.96
OCC[C@@H]1C[C@H](O)[C@@H](O)[C@@]2(Cc3ccccc3CCO2)O1	10.6
CCCn1c2ccccc2c2cnn(CC(=O)NCCCN3C(C)CCCC3C)c(=O)c21 (centres unmarked)	-41.8
Cc1ccc(NC(=O)[C@@H]2CCCN2C(=O)c2cccs2)cc1S(=O)(=O)N1CCCCC1	-63.9
COc1cccc(CN(C)CC(=O)Nc2c(C)cccc2C(C)C)c1	-12.2
CCOC(=O)C1CCN(C(=O)CNC(=O)c2nn(-c3ccc(OC)cc3)c(=O)c3ccccc23)CC1	-9.73
Nc1nc(N2CCOCC2)nc2ccccc12	-19.7
Cc1cc(C)nc(N2CCCC(C(=O)Nc3ccc4nc(C)c(C)nc4c3)C2)n1 (centres unmarked)	9.96
CCCCOc1ccc(CN2CCN(CC)CC2)cc1	-14.2
CCn1cc(C(=O)N2CCN(C3CCCCC3)CC2)c2cc(OC)c(OC)cc2c1=O	-20.6
CN1C2CCC1CC(OC(=O)c1ccc(Cl)cc1)C2.Cl (centres unmarked)	-48.9
COC(=O)c1cn(-c2ccccc2)nc1-c1cccnc1	-28.5
CCn1c(CNC(=O)c2ccccc2Br)nnc1SCC(=O)NC1=NCCS1	27.9
CCOc1ccc(NC(=O)N(CCC(C)C)C2CCN(C(C)=O)CC2)cc1	-9.87
CN1CCN(S(=O)(=O)c2ccc(NC(=O)COc3ccccc3Cl)cc2)CC1	20.1

SMILES	hERG current change (%, negative = inhibition) at 10uM [%]
CN(C)CCCNc1oc(/C=C/c2ccccc2)nc1C#N	-32.5
FC(F)(F)c1ccc(CN2CCN(Cc3ccco3)CC2)cc1.O=C(O)C(=O)O	0.168
CCN1CCN(c2ccc([N+](=O)[O-])cc2C(=O)OC)CC1	-63.7
CC(=O)Nc1ccc(NC(=O)CSc2ccc3nnc(-c4ccccn4)n3n2)cc1	17.7
O=C(NCc1ccc(Cl)s1)C1CCC(=O)N(CCc2ccccn2)C1 (centres unmarked)	-10.1
COc1ccc(CNC(=O)CCC(=O)N2CCN(S(=O)(=O)c3ccc(Cl)cc3)CC2)cc1	22.3
O=[N+]([O-])c1ccc(CN2CCN(c3nc4ccccc4s3)CC2)cc1	-1.07
O=C(CSc1nc2cccnc2n1Cc1ccccc1)N1CCCC1	-63.7
CCOc1cccc(C=NCCc2ccc(OC)c(OC)c2)c1O	12.4
COc1ccc(NC(=S)N(CCCN2CCCC(C)C2)Cc2cccs2)cc1 (centres unmarked)	-68.9
COC(=O)C1CC(=O)N(Cc2ccccc2)C1 (centres unmarked)	23.4
Br.CCCCn1c(=N)n(CC(=O)C(C)(C)C)c2ccccc21	-55
COc1ccc(S(=O)(=O)Cc2ccc(C(=O)N3CCc4ccccc4C3)o2)cc1	-59
Clc1ccc(-c2nc(NCCCN3CCOCC3)c3ccccc3n2)cc1	-18.9
C=CCn1c(SCC(=O)Nc2c(C)cccc2C)nnc1-c1cnccn1	-2.77
Nc1ncncc1-c1ccc([N+](=O)[O-])cc1	-9.28
COc1cc(OC)cc(C(=O)NC2CCSC2=O)c1 (centres unmarked)	-5.55
CCCN1CCN(C(=O)Cn2c(=O)oc3cc(S(=O)(=O)NCc4ccccc4)ccc32)CC1	-6.53
O=C(NCc1cccc(C(F)(F)F)c1)c1ccc(=O)[nH]c1	22.5
CCN(CC)C(=O)C1CCCN(c2ccc([N+](=O)[O-])cc2/C=N/NC(=O)c2cccc(O)c2)C1 (centres unmarked)	-16.9
COc1ccc(-n2c(=O)c(CCC(=O)N(C)Cc3cccs3)nc3ccccc32)cc1	-38.7

SMILES	hERG current change (%, negative = inhibition) at 10uM [%]
CC(=O)c1cccc(OCc2cc(C(=O)NC3CCN(Cc4ccccc4)CC3)no2)c1	-62.9
Cc1ccc(C)c2nc3sc(C(=O)O)cc3cc12	20.9
Cc1nn(-c2ccccc2)c(C)c1-c1cc(C(=O)N/N=C/c2cccnc2)[nH]n1	-18.7
CCC(=NCc1ccccc1)C1=C(O)C(C(=O)OC)C(C)(C)CC1=O (centres unmarked)	-17
CCOc1ccc(CSC(=N)N)cc1[N+](=O)[O-].Cl	-65.5
CCOC(=O)c1sc2nc(SCC(=O)N(CC)CC)n(CCCN3CCCC3=O)c(=O)c2c1C	-32.4
CC(O)CNc1nc2sc3c(c2c(=O)n1Cc1ccco1)CCCCC3 (centres unmarked)	4.61
CN(Cc1ccccc1)c1ccc(N2C(=O)CCCC2=O)cc1[N+](=O)[O-]	6.5
COc1ccc(CCNc2cc(-c3ccccc3)nc3ncnn23)cc1	-2.18
CCCCNC(=S)N(C)/N=C/c1ccc(F)cc1	-8.72
Fc1ccccc1CN(CCN1CCOCC1)C(=S)Nc1ccccc1Cl	-6.77
NC(=O)c1ccc(NC(=O)CNCc2ccccc2Cl)cc1	8.82
Cc1ccc(C)c(NC(=O)COC(=O)CCCN=C2NS(=O)(=O)c3ccccc32)c1	4.55
O=C(CC1Oc2ccccc2NC1=O)NCCc1ccccc1 (centres unmarked)	-4.18
O=c1c2ccccc2nc(-c2ccccc2)n1Cc1ccc(Cl)cc1	-15.7
CCN(CC)CCn1c2c(c(SCC(=O)Nc3ccc(C(C)C)cc3)nc1=O)CCC2	-56.9
Nc1cc(=O)[nH]c(SCC(=O)NC2CCCc3ccccc32)n1 (centres unmarked)	0.0692
CCc1cccc(Nc2cc(C)nc3nc(C)nn23)c1	-25.3
CCN1C(=O)/C(=C/C=C2\C=CN(CC)c3ccccc32)SC1=S	-4.57
CCCCCCCNC(=O)C1(CC2CC(c3cccc(Br)c3)=NO2)CCNCC1 (centres unmarked)	-70.3
